# Results as given in PubChem BioAssay (NCI).
# About 83,000 compounds went through this panel and 20% of them were active in at least one assay; those are over-represented in the sample as a whole.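 Results are percent growth after 48 hours of single-concentration exposure. 100 means growth as in untreated cells, lower positive values show inhibition; negative values down to -100 show cell death.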 Unmarked numbers belong to inactive results. The source made the active and inactive calls. How the source made its calls: active means growth percent below 10; inactive means the rest.
# Key:
# Test in all cases: NCI-60 one-dose screen, 48 h (100 = growth as untreated, 0 = no growth, -100 = all killed)
# Settings in all cases: 10 µM unless noted
# NCI-H23 lung = tested on: NCI-H23 lung
# NCI-H226 lung = tested on: NCI-H226 lung
# NCI-H322M lung = tested on: NCI-H322M lung
# HOP-62 NSCLC = tested on: HOP-62 NSCLC
# NCI-H460 lung = tested on: NCI-H460 lung
# NCI-H522 lung = tested on: NCI-H522 lung
# A549/ATCC NSCLC = tested on: A549/ATCC NSCLC
# 786-0 renal = tested on: 786-0 renal
# COLO 205 colon = tested on: COLO 205 colon
# DU-145 prostate = tested on: DU-145 prostate
# K-562 leukemia = tested on: K-562 leukemia
# MDA-MB-231 breast = tested on: MDA-MB-231 breast
# RXF 393 renal = tested on: RXF 393 renal
# SF-268 CNS = tested on: SF-268 CNS
# SF-295 CNS = tested on: SF-295 CNS
# SF-539 CNS = tested on: SF-539 CNS
# UACC-257 melanoma = tested on: UACC-257 melanoma
# M14 melanoma = tested on: M14 melanoma
# MALME-3M melanoma = tested on: MALME-3M melanoma
SMILES,growth (NCI-H23 lung),growth (NCI-H226 lung) [%],growth (NCI-H322M lung) [%],growth (HOP-62 NSCLC) [%],growth (NCI-H460 lung),growth (NCI-H522 lung),growth (A549/ATCC NSCLC),growth (786-0 renal),growth (COLO 205 colon),growth (DU-145 prostate) [%],growth (K-562 leukemia),growth (MDA-MB-231 breast) [%],growth (RXF 393 renal),growth (SF-268 CNS) [%],growth (SF-295 CNS),growth (SF-539 CNS),growth (UACC-257 melanoma) [%],growth (M14 melanoma),growth (MALME-3M melanoma) [%]
O=C(CN1CCN(c2cc(=O)n(-c3ccccc3)c3ccccc23)CC1)Nc1nc(-c2ccc(Cl)cc2)cs1,49.8%,47.4,89.1,65.8,54.8%,56.3%,52.6%,67.6%,57.3%,61.6,24.2%,74.7,67%,54.5,62.6%,76.1%,28,55.1%,
CC1(C)NCCC[C@]2(C)[C@H]3C/C(=N\O)C4[C@@H]5C[C@@](C)(CO)CC[C@]5(C)CC[C@@]4(C)[C@]3(C)CC[C@@H]12 (some centres undefined),94.2%,94.3,101,111,100%,97.4%,95.3%,98.4%,103%,106,80.7%,93.7,91.5%,87.6,100%,97.8%,102,101%,
Cc1ccc2sc3c(c2c1)OC(N)=C(C#N)C3c1ccc(Cl)cc1 (centres undefined),86.2%,68,99,79.6,56.2%,58.2%,96.9%,102%,96.7%,76.8,,65.2,50.6%,89.3,74%,70.8%,89.8,64.5%,71.5
O=C(CCn1c[n+](CC(=O)c2ccc(-c3ccccc3)cc2)c2ccccc21)Nc1cccc2cccnc12,60.2%,57,82.8,94.4,55.3%,41.7%,89.8%,71.5%,44.2%,78.9,22.9%,49.6,69.6%,55,89.6%,75.5%,23.6,49.1%,
O=C(CN1CCN(c2cc(=O)n(-c3ccccc3)c3ccccc23)CC1)Nc1nc(-c2ccccc2)cs1,60.8%,48.2,89.4,66.4,32.2%,66.5%,56.2%,89.3%,60.1%,72.7,22.4%,62.6,76.9%,79.2,66.7%,77.1%,48.5,69.7%,
CCO/C=N/C1=C(C#N)C(c2ccc(Cl)cc2)c2sc3c(C)cccc3c2O1 (centres undefined),25.2%,51.1,43.6,41.4,4.89% (active),8.93% (active),26.9%,29.1%,4.67% (active),19.2,7.31% (active),24.4,-27.6% (active),51.1,-19.3% (active),-11.5% (active),76.2,1.8% (active),
C#C[C@]1(O)CC[C@H]2[C@@H]3CC=C4c5sc(-c6ccc7c(c6)OCO7)nc5CC[C@]4(C)[C@H]3CC[C@@]21C,6.36% (active),32.3,37.1,11.2,-26.2% (active),2.16% (active),6.31% (active),-28.9% (active),51.9%,20.1,32.6%,51.8,-49.3% (active),51.7,-47.7% (active),-36.6% (active),17.7,6.34% (active),
Cc1occc1-c1nc2s/c(=C/c3ccc(-c4cc(C(F)(F)F)ccc4Cl)o3)c(=O)n2n1,104%,98.1,101,116,109%,,102%,103%,112%,103,105%,104,108%,97.2,99.7%,103%,105,97.1%,98.5
